# Data reported in PubChem BioAssay (NCATS).
# Where “and” joins values, the source holds several entries; their conditions need not be identical. Equal entries are not always repeated. Inconclusive results are not listed. Calls of active or inactive are those of the source. Unless noted, the rule behind the calls is not given here.
# How the values were obtained:
# [1] = qHTS profiling for inhibitors of Plasmodium falciparum (3D7) proliferation (AID 743322);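 note: infected erythrocytes exposed to compound for 72 h before lysis; 100% = DMSO vehicle wells and 0% = 0.29 µM artemisinin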; details: P. falciparum 3D7 proliferation; at 28.7 µM (top of the series) unless noted
# Method in brief: (§1)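 Erythrocytes infected with P. falciparum (0.3% parasitemia, 2.5% hematocrit) incubated with compounds 72 h at 37 C, 5% CO2. Lysis with saponin/Triton buffer containing SYBR Green I, overnight at room temperature in the dark; DNA fluorescence (485/535 nm) normalised to 0.29 uM artemisinin and DMSO.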
# [2] = qHTS profiling for inhibitors of Plasmodium falciparum (DD2) proliferation (AID 743323); details: lower = more inhibition; at 28.7 µM (top of the series) unless noted
# Method in brief: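 P. falciparum Dd2-infected erythrocytes (0.3% parasitemia, 2.5% hematocrit) exposed 72 h at 37 C, 5% CO2. Lysis with SYBR Green, overnight at room temperature, fluorescence 485/535 nm; normalized to 0.29 uM artemisinin and DMSO.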
# [3] = qHTS profiling for inhibitors of Plasmodium falciparum (HB3) proliferation (AID 743324; active = well fitted curve in the direction sought with a large enough effect; an effect the other way counts as inactive or inconclusive;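 note: 100% = DMSO vehicle wells and 0% = artemisinin-treated control wells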); details: Plasmodium falciparum HB3 blood-stage proliferation; at 28.7 µM (top of the series) unless noted
# Method in brief: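 P. falciparum HB3 grown in erythrocytes (0.3% parasitemia, 2.5% hematocrit final) with compound for 72 h at 37 C, 5% CO2. Parasite DNA detected by SYBR Green after saponin/triton lysis overnight; normalized to 0.29 uM artemisinin and DMSO.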
# [4] = qHTS profiling of the MIPE4 collection as inhibitors of Plasmodium falciparum (3D7) proliferation (AID 743344);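 note: scaled between DMSO vehicle wells and 0.29 µM artemisinin as full inhibition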; details: P. falciparum 3D7 in erythrocytes, SYBR Green DNA fluorescence, 72 h; at 28.5 µM (top of the series) unless noted
# Method in brief: as §1
# [5] = qHTS profiling of the MIPE4 collection as inhibitors of Plasmodium falciparum (DD2) proliferation (AID 743345); details: P. falciparum Dd2 in erythrocytes, SYBR Green DNA, 72 h; at 28.5 µM (top of the series) unless noted
# Method in brief: as §1
# [6] = qHTS profiling of the MIPE4 collection as inhibitors of Plasmodium falciparum (DD2) proliferation (Rep 2) (AID 743346); details: P. falciparum Dd2 in erythrocytes, SYBR Green DNA, 72 h; at 28.5 µM (top of the series) unless noted
# Method in brief: as §1
# [7] = qHTS Assay for Identifying Gametocytocidal Compounds (AID 743244; active = well fitted curve in the direction sought with a large enough effect; an effect the other way counts as inactive or inconclusive;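 note: % is set by controls: 0 for no effect and ±100 for the full control effect; actives lower the fluorescent signal which means gametocytes are killed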); details: P. falciparum 3D7 stage III-V gametocytes, alamarBlue, 72 h; max response: stronger effect = lower value
# Method in brief: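 Viability read-out was resazurin reduction (alamarBlue, 24 h) measured at Ex 525/Em 598 nm. Beforehand, late-stage (III-V) 3D7 P. falciparum gametocytes at 20,000 cells/well were incubated with compound 72 h at 37C under 5% CO2.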
# [8] = qHTS assay for cell viability of HEK293 cells (AID 743288; active = well fitted curve in the direction sought with a large enough effect; an effect the other way counts as inactive or inconclusive; note: % is set by controls: 0 for no effect and ±100 for the full control effect; nearly all actives have a fitted effect of over 50% in size); details: ATP luminescence (CellTiter-Glo), 18 h; max response: stronger effect = lower value
# Method in brief: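 HEK293 parental, 2,000 cells/well; ≥5 h pre-incubation 37 C; pintool compound addition; 18 h, 37 C; CellTiter-Glo 30 min RT; luminescence read.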
Compound,remaining parasite growth % (stronger effect = lower value) [1],"activity, percent of control [2]","remaining proliferation (% of control), lower = more inhibition [3]","parasite growth, % of DMSO control [4]","parasite growth remaining, % of DMSO control (lower = more inhibition) [5]","parasite growth, % of control (lower = inhibition) [6]",max response [7],max response [8]
CC(C)(C)OC(=O)CN(Cc1ccc(Cl)cc1)Cc1ccc([N+](=O)[O-])s1,2.82%,3.12%,-1.32%,99.5%,19.7%,26.7%,–,–
O=C(NOC[C@H](O)CO)c1ccc(F)c(F)c1Nc1ccc(I)cc1F,106%,–,–,86.4%,102%,95.7%,24.9% (inactive),–
COc1ccc(-c2oc3cc(OC)ccc3c2C(=O)c2ccc(C#N)cc2)cc1,62.8%,77%,23.4%,23.1%,81.9%,14.8%,–,–
C/C(=C\C(=O)Nc1ccccc1C(=O)O)c1ccc2ccccc2c1,32.7%,101%,114%,–,–,–,–,–
Cc1csc(NC(=O)c2sc3nc4c(c(C(F)(F)F)c3c2N)CCC4)n1,100%,–,87.9%,44.6%,90.9%,62.4%,13.6% (inactive),–
O=C(O)CCc1ccc(NCc2cccc(Oc3ccccc3)c2)cc1,29.5%,–,98.6%,93.6%,–,210%,20.3% (inactive),–
CCn1c(-c2nonc2N)nc2c(C#CC(C)(C)O)ncc(OC[C@H]3CCCNC3)c21,5.66%,2.74%,2.14%,5.72%,11.8%,13.9%,–,–
CCc1cncnc1N1CCN(Cc2nc3ccc(C(F)(F)F)cc3[nH]2)CC1,24.3%,–,14%,19.6%,–,27.9%,8.68% (inactive),–
O=C(c1cc(Cc2n[nH]c(=O)c3ccccc23)ccc1F)N1CCN(C(=O)C2CC2)CC1,88.8% and 97.4%,97.9% and 99.7%,57.9% and 59.4%,23.5%,92.7%,44.7%,–,–
CCOc1cc(C=C2C(=O)N(c3ccccc3)N=C2C)cc(Cl)c1OCC(=O)OC,88.1%,92.3%,102%,102%,97.3%,106%,–,–
COc1cccc2cc(-c3nc(C4CCC(C(=O)O)CC4)n4ncnc(N)c34)[nH]c12 (configuration not stated),64.8%,–,–,13.9%,16.6%,28.6%,-10.8% (inactive),–
CC1(C)Cc2c(-c3ccccc3)c(-c3ccc(Cl)cc3)c(CC(=O)O)n2C1,6.49%,13.4%,7.77%,61%,90.7%,63.6%,–,–
COc1cc(F)c(F)c(Nc2ccc(I)cc2F)c1NS(=O)(=O)C1(C[C@H](O)CO)CC1,83.5%,–,39.5%,45.3%,71.1%,–,19.8% (inactive),–
CC1(C)CNc2cc(NC(=O)c3cccnc3NCc3ccncc3)ccc21,70.1%,–,5.63%,53.8%,86.3%,42.2%,-7.52% (inactive),–
CNC(=O)c1ccc(C)c(-n2c(C)cc(OCc3ccc(F)cc3F)c(Br)c2=O)c1,91.9%,–,52.2%,42%,–,–,32.9% (inactive),–
CC(c1cc2ccccc2s1)N(O)C(N)=O (configuration not stated),101% [at 57.5 µM],–,109% [at 57.5 µM],94.1%,–,–,2.55% (inactive),–
COc1cc(Nc2ncc3c(n2)-c2ccc(Cl)cc2C(c2c(F)cccc2OC)=NC3)ccc1C(=O)O,89.5%,78.1%,61.2%,24.7%,69.6%,39.4%,–,–
Cc1c(C)c2c(c(C)c1O)CCC(C)(COc1ccc(CC3SC(=O)NC3=O)cc1)O2 (configuration not stated),93.1%,80%,46.8%,35.4%,83.4%,43.6%,–,-10.3% (inactive)
CCOC(=O)N[C@@H]1CC[C@@H]2[C@@H](C1)C[C@H]1C(=O)O[C@H](C)[C@H]1[C@@H]2C=Cc1ccc(-c2cccc(F)c2)cn1,1.23%,7.47%,0.902%,7.63%,45%,22%,–,–
CC(C)(N)C(=O)N[C@H](COCc1ccccc1)C(=O)N1CCC2(CC1)CN(S(C)(=O)=O)c1ccccc12,88.9%,10.9%,1.31%,22.8%,–,–,–,–
